MEKK2mut PB1 HTS = signal of MEK5 binding to mutant human MEKK2 PB1 domain; bead flow cytometry, Alexa488-MEK5 binding to MEKK2 mutant; 290,000 tested, 0.35% active; percent response, % at 10 µM; AID 1530; in the data active = percent response above about 24%, passing the limit was not always enough
NTR1 agonist = activates human neurotensin receptor 1 | P30989 | NTR1-U2OS beta-arrestin-GFP spot imaging, agonist mode | activation, % at 20 µM | 330,000 tested, 0.17% active | AID 493036;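 active = activation at or above 40% of the spot to cytoplasm intensity ratio, with at least 20 cells analyzed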;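 note: 0% = DMSO without peptide and 100% = 100 nM NTR1 peptide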
TMEM16A act = activators or potentiators of mouse TMEM16A chloride channel. HEK293 TMEM16A/YFP-H148Q/I152L, iodide quench fluorescence; hits give low values. B-score at 10 µM. 340,000 tested, 0.3% active. AID 623877;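 active = fluorescence-ratio B-score plate-corrected deviation score at least 3 library SD below zero, with starting fluorescence score within 5 deviations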;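 note: channel opened by trigger with iodide after compound preincubation; score built on the fluorescence ratio of max minus min over baseline; more negative score means more quench and so TMEM16A activation or potentiation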
Target sequence (Q8BHY3 whole entry, looked up): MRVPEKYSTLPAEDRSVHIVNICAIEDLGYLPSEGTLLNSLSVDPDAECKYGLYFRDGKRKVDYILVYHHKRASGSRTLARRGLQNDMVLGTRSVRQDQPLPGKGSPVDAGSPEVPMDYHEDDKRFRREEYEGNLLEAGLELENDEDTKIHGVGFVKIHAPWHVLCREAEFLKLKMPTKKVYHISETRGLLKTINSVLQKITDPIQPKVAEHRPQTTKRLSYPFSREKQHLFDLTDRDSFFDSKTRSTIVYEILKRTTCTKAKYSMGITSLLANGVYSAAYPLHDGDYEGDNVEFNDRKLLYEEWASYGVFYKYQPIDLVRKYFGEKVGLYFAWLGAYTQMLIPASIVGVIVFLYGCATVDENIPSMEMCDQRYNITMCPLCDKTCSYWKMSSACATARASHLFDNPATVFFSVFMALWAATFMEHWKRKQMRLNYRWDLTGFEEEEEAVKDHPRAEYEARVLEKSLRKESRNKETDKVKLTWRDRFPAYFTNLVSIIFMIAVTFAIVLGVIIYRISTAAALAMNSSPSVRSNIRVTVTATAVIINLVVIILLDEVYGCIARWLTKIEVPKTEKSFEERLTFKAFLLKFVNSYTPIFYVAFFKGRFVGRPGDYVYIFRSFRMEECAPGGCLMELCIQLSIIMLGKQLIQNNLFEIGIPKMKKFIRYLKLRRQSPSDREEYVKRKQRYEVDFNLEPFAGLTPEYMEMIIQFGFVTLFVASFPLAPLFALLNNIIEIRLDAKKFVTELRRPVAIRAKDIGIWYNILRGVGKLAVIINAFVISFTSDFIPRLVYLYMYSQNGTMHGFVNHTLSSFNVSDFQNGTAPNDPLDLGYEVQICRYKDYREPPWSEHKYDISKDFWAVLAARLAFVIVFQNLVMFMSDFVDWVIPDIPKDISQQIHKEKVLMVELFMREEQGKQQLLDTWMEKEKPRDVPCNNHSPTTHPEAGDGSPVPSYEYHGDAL
MEKK2 WT-MEK5 = raises or lowers MEK5 binding to wildtype human MEKK2 PB1 domain; Q9Y2U5; bead flow cytometry, Alexa488-MEK5 binding to MEKK2 WT; actives lie on both sides; binding response (% of control), % at 10 µM; 290,000 tested, 1.1% active; AID 1531; in the data active = binding response below about 67% or above about 130%
ANO1 block = inhibitors of mouse TMEM16A calcium-activated chloride channel. normalized B-score (activity score, 25-100; higher = stronger inhibition) at 10 µM. Q8BHY3. 310,000 tested, 1.2% active. HEK293 TMEM16A/YFP iodide influx fluorescence, ionomycin;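 active = ratio plate-corrected score three or more library SD toward inhibition, starting fluorescence score within five deviations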;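 note: score derived from kinetic fluorescence span divided by baseline fluorescence per well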
MEKK3 PB1 HTS = modulators (inhibitors or enhancers) of MEK5 binding to human MEKK3 PB1 domain. Q99759. bead-based flow cytometry, Alexa488-MEK5 binding to MEKK3; actives lie on both sides; 0 = blocked by unlabeled MEK5, 100 = vehicle. binding response (% of control), % at 10 µM. 290,000 tested, 1.4% active;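 active = binding response more than 3 SD above or below the average of its plate-row segment, actives on both sides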;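 note: Alexa488 bead fluorescence after subtracting the streptavidin-only scavenger bead signal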
NTR1 ag confirm = NTR1 (human) agonism, confirmed. shares compounds with NTR1 agonist. 480 tested, 38% active. NTR1-U2OS beta-arrestin-GFP translocation imaging. activation, % at 20 µM;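 active = mean activation at 20 µM of at least 40%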;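 note: 0% = DMSO without peptide and 100% = 100 nM NTR1 peptide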
* = called active by the depositor; i = inactive; . = no result given. In the library only some 3.4% were active in any assay of this set; here they are far more common.

SMILES	MEKK2mut PB1 HTS	NTR1 agonist	TMEM16A act	MEKK2 WT-MEK5	ANO1 block	MEKK3 PB1 HTS	NTR1 ag confirm
C[C@H](NC(=O)c1[nH]cnc1C(=O)Nc1ccc(Cl)cc1)C(=O)OC(C)(C)C	2	41*	i	81	i	84	29
O=C(NCc1cccc(OC(F)(F)F)c1)c1ccc2c(c1)S(=O)(=O)c1cc(Cl)ccc1C2=O	.	4	i	.	.	.	.
CC(=O)c1ccc(S(=O)(=O)Nc2ccc(C(=O)N(C)CC(=O)Nc3cccc(C)c3C)cc2)cc1	.	0	i	.	.	.	.
Cc1cccc(NC(=O)N2CCN(Cc3ccc(Cl)cc3)CC2)c1	-1	1	i	102	i	99	.
O=C(Nc1ccc([N+](=O)[O-])cc1)Nc1ccc(N2CCOCC2)c2nonc12	-4	42*	i	96	100*	96	65*
O=C(N/C=N/OCc1ccc(Cl)cc1Cl)NOCc1ncc(C(F)(F)F)cc1Cl	2	41*	i	108	i	105	12
CCS(=O)(=O)c1nc(S(=O)(=O)c2ccc(C)cc2)c(N2CC(C)OC(C)C2)s1 (stereo unspecified)	0	-1	i	102	i	103	.
CCOC(=O)c1cc(-c2ccc(/C=C3/C(=O)N(c4ccc(C(=O)O)cc4)N=C3C)o2)ccc1Cl	-27	56*	i	84	i	86	47*
OCC[C@H]1C[C@H](O)[C@@H](O)[C@]2(CCc3ccccc3CO2)O1	.	10	i	.	i	.	.
CN(C)CCCn1c(=O)n(CCc2ccccc2)c(=O)c2c3c(sc21)CCCCC3	1	8	i	130	i	103	.
COc1cccc(N=c2oc3ccc(OC)cc3cc2-c2nc3ccccc3[nH]2)c1	-1	2	i	91	i	102	.
CCOc1ccc(S(=O)(=O)Nc2cccc(C(=O)NCC(c3ccco3)N3CCCC3)c2)cc1 (stereo unspecified)	.	5	i	.	.	.	.
S=C(NCCN1CCOCC1)N/N=C/c1ccccc1	1	-4	i	103	i	103	.
CCSc1ccc2c(c1)N(CCCN1CCN(C)CC1)c1ccccc1S2	.	43*	i	.	i	.	9
CC(C)CN(C(=O)c1cccc(F)c1)c1c(N)n(CC(C)C)c(=O)[nH]c1=O	-6	42*	i	96	i	98	-1
COc1ccc(C(=O)Nc2ccccc2C(=O)N2CCOCC2)cc1OC	1	-1	i	97	i	101	.
O=C(CN(C(=O)c1ccc(Cl)cc1)N1C(=O)C2CCCCC2C1=O)c1ccc(Cl)cc1 (stereo unspecified)	1	52*	i	98	i	95	47*
COc1ccc2[nH]c3c(N4CCC(O)(c5cccc(C(F)(F)F)c5)CC4)ncnc3c2c1	14	49*	i	126	100*	108	8
O=C(/C=C/c1c(F)cccc1Cl)c1ccc(O)cc1	3	63*	i	97	i	105	5
COc1ccc(OC)c(C(=O)CCCC(=O)c2cc(OC)ccc2OC)c1	-7	-1	i	98	i	97	.
COc1ccc(CC(=O)Nc2cccc(-c3nnc(-c4cccc(C)c4)o3)c2)cc1OC	4	41*	i	107	100*	108	58*
O=C(NC(=S)Nc1nc2c(s1)CSc1ccccc1-2)c1ccccc1	-8	62*	i	88	i	80	1
CCCCCc1c2c(cc(O)c1C(=O)O)OC(=O)c1cc(C(=O)CCCC)c(OC)cc1O2	.	48*	i	.	.	.	12
COc1ccccc1-c1cn[nH]c1-c1ccc(OCc2ccccc2)cc1O	-2	57*	i	96	i	100	1
O=C(CCS(=O)(=O)c1ccccc1)Nc1cccc(-c2nc3ccccc3s2)c1	0	49*	i	121	i	99	15
SMILES	MEKK2mut PB1 HTS	NTR1 agonist	TMEM16A act	MEKK2 WT-MEK5	ANO1 block	MEKK3 PB1 HTS	NTR1 ag confirm
N#C/C(=C\c1cn[nH]c1-c1ccc(Cl)cc1)C(=O)NCc1ccccc1	.	43*	i	.	i	.	9
CCn1c(SCC(=O)NC2=NCCS2)nnc1C(C)NC(=O)c1ccc(Cl)cc1 (stereo unspecified)	-3	42*	i	99	i	101	-1
O=C(COC(=O)Cc1ccccc1[N+](=O)[O-])NCC1CCCCC1	5	-2	i	100	i	111	.
COC(=O)C1=C(C)N(Cc2ccccc2)C(=NCc2ccccc2)N[C@H]1c1cccc(C(F)(F)F)c1	.	44*	i	.	.	.	75*
COc1ccc(OCCCC(=O)OCC(=O)N2CCN(S(=O)(=O)c3ccc(C)cc3C)CC2)cc1	.	.	i	.	.	.	.
COc1cccc(OC)c1C(=O)Oc1ccc2c(c1)O/C(=C\c1ccncc1)C2=O	-2	52*	i	99	i	96	56*
COc1ccc(N2CC(C(=O)OCC(=O)Nc3cccc(C)c3)CC2=O)cc1 (stereo unspecified)	-2	0	i	99	i	100	.
Cc1cccc(C(=O)N[C@H](C(=O)Nc2ccc(C)c(S(=O)(=O)N(C)C)c2)C(C)C)c1	-4	0	i	100	i	105	.
CN1CCN(C2Cc3ccccc3Sc3ccc(Cl)cc32)CC1 (stereo unspecified)	.	1	i	.	i	.	.
COCCCn1c(SCc2cccc(C(F)(F)F)c2)nc2cc(OC)c(OC)cc2c1=N	-4	60*	i	123	i	96	10
O=C(COC(=O)CCCN=C1NS(=O)(=O)c2ccccc21)NC(=O)NC1CCCC1	4	0	i	103	i	103	.
COc1ccc(-c2cc(C#N)nc(N3CCN(C)CC3)n2)cc1	-3	0	i	101	i	94	.
O=C(Nc1nc(-c2nc3ccccc3s2)cs1)C1COc2ccccc2O1 (stereo unspecified)	8	41*	i	108	i	105	-3
Cc1cc(=O)[nH]c(N/N=C/c2c(C)nn(-c3ccccc3)c2Cl)n1	6	5	i	100	i	100	.
CC(C)C[C@@H](CO)N(Cc1ccccc1)S(=O)(=O)N(Cc1ccccc1)[C@@H](CO)CC(C)C	.	47*	i	.	.	.	21
Cc1cc(C(=O)NCCC(c2ccccc2)c2ccccc2)c(C)o1	10	-2	i	110	i	109	.
CCN(CC)CCCn1c2c(c(SCC(=O)N3CCc4ccccc43)nc1=O)CCC2	.	0	i	.	i	.	.

Screens from PubChem BioAssay.
